Among all 2,300 compounds or so, about 1,000 (43%) were called active. The rule behind the calls is not given here. So high a share suggests a set chosen from earlier hits. The list shows a part of the results. Measured potencies and affinities stand elsewhere.

This assay can be described thus: modified counter assay using GFP fluorescence, PhoP regulon inhibitor project, dose response (AID 1985). The conditions noted are these: S. Typhi, 4 h; series mostly up to 150 µM.
`O=c1oc2ccccc2c(O)c1C(c1ccccn1)c1c(O)c2ccccc2oc1=O`: the result was inactive.
With `S=C(Nc1ccccc1Cl)N(Cc1ccccc1)Cc1ccccn1` the entry was “inactive”.
For `O=C(NC(=O)c1ccccc1)OCC1CCCN2CCCCC12` (stereo not drawn), the compound was classed as inactive.
Take `Cc1cc(C)c2nc(/N=C(\N)NC(=O)c3ccccc3)nc(C)c2c1`: the outcome was inactive.
Regarding `O=C(CC(=O)NCc1ccccc1)NCc1ccccc1`, the call was inactive.
Turning to `O=C(c1cccs1)N1CCN(S(=O)(=O)c2ccccc2)CC1`, the compound was called inactive.
In the case of `CC(C)(C)c1ccc(C(=O)NNC(=O)Cc2ccccc2)cc1` it was “inactive”; in that of `Cc1cc(C(=O)Nc2cccnc2)on1`, “inactive”.
Consider `CCOC(=O)c1ccc(NC(=O)c2cc3c(s2)CCC3)cc1`, for which the compound was classed as inactive.
`O=C(CCCc1ccccc1)Nc1cccnc1`: the result was inactive.
With `Cc1cc(C)c([C@@H]2C[C@H]3CN(C4CCCC4)C(=O)[C@]34CCCN24)c(-n2cccn2)c1` the entry was “inactive”.
With `O=C(CCCOc1ccc(Cl)cc1Cl)NNC(=O)C1CCC1` the entry was “inactive”; with `CC(C)(C)c1ccc(OCCCNC2CCCC2)cc1`, “inactive”; with `CSCCC(NC(=O)c1ccc(Br)cc1)C(=O)O` (stereo not drawn), “inactive”.
In the case of `CCOc1ccc(NC(=O)c2ccc(N)cc2)cc1` it was “inactive”.
As for `CCCOc1ccc(C(=O)NNC(=S)NC(=O)c2ccco2)cc1`, the outcome was inactive.
With `Cc1ccc(CCNC(=O)C2CCN(S(=O)(=O)N3CCCC3)CC2)cc1` the entry was “inactive”; with `O=C1C=C(c2ccc(Cl)cc2)C(=O)N1Nc1ccccc1`, “inactive”; with `CCCn1c(SCc2ccc(Cl)cc2)nc2c1c(=O)[nH]c(=O)n2C`, “inactive”.
With `CN1CCCN(C(c2ccccc2)c2ccc(Cl)cc2)CC1` (stereo not drawn) the entry was “inactive”; with `Cc1c(C(=O)Nc2ccncc2)sc2nc(-c3ccc(F)cc3)cn12`, “inactive”.
In the case of `Fc1ccc(NC(=S)NCc2ccccc2Cl)cc1` it was “inactive”; in that of `Clc1ccc(CNCc2cccs2)cc1Cl`, “inactive”; in that of `COc1ccccc1CNC(=O)COC(=O)CCC(=O)c1cccs1`, “inactive”.
As for `COc1cccc(CNc2nn[nH]n2)c1OC`, the call was inactive.
With `Fc1ccccc1CSc1ccc(-c2ccco2)nn1` the entry was “inactive”; with `O=C(O)CCSCc1ccccc1F`, “inactive”.
Turning to `COc1ccc2[nH]cc(CC(=O)O)c2c1`, the call was inactive.
In the case of `COc1ccc(C2=NN3C(C2)c2ccccc2OC3c2cccs2)cc1` (stereo not drawn) it was “inactive”; in that of `O=C(O)COc1ccccc1/C=N/NC(=O)c1cccc(S(=O)(=O)N2CCOCC2)c1`, “inactive”.
In the case of `O=C(CSc1cccc2cccnc12)Nc1ccc(S(=O)(=O)N2CCOCC2)cc1` it was “inactive”; in that of `Cn1c(-c2ccc(Cl)cc2)cnc1N`, “inactive”; in that of `O=[N+]([O-])c1ccc(-c2cnc(NO)nc2)cc1`, “inactive”.
In the case of `COc1cccc(C(=O)N(CN2CCCC2=O)c2cc(C)on2)c1` it was “inactive”; in that of `N#Cc1ccc(C2=NC(C(F)(F)F)(C(F)(F)F)c3c(n(Cc4ccco4)c(=O)[nH]c3=O)N2)cc1`, “inactive”.
For `COc1ccc(NC(=O)C2CCCN(C(=O)NC3CCCCC3)C2)cc1OC` (stereo not drawn), the compound was classed as inactive.
For the compound `CCN1CCN(c2nc3ccccc3nc2C(C#N)S(=O)(=O)c2ccc(C)cc2)CC1` (stereo not drawn), the compound was called inactive.
Regarding `Cc1ccc(S(=O)(=O)NCC(=O)OCN2C(=O)c3ccccc3C2=O)cc1`, the outcome was inactive.
On to `COc1ccc(-c2cc(=NCC(=O)O)c3ccccc3o2)cc1`, for which the compound was called inactive.
In the case of `CCOC(=O)C(NC(C)=O)(Nc1cccc(F)c1)C(F)(F)F` (stereo not drawn) it was “inactive”; in that of `O=C(Nc1cccc(F)c1)NC1CCCCC1`, “inactive”; in that of `CC(=O)Nc1cccc(NC(=O)Nc2ccc(C)c(Cl)c2)c1`, “inactive”.
In the case of `Cc1nc(NC2=NCN(CCCN3CCOCC3)CN2)nc2c(C)cccc12` it was “inactive”.

Source of the values: PubChem BioAssay AID1985 (Southern Research Specialized Biocontainment Screening …, 2009).
